Source: PubChem BioAssay
Only some compounds are listed: those with a hit (about 4.1% of all), similar ones and a draw of the others.
Shn3 inh set2: reduction of Shn3 3'UTR firefly luciferase signal, primary screen, Schnurri-3 inhibitor project, cell-based, Clone20 osteoblasts, set 2; actives 0.52% (n = 360,000); Clone20 osteoblast Shn3 3'UTR firefly luciferase, 24 h; inhibition, % at 12.5 µM;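 active = mean inhibition of at least 75% with every replicate also reaching 75%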;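 also: 0% = median of neutral control wells and 100% = pilot-screen positive control compound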
TRPM1 prom inh: inhibitors of MITF-dependent TRPM1 promoter reporter, primary screen, cell-based, SK-MEL-5, single point, luciferase | inhibition, % at 12.5 µM | AID 488899, 2010 | SK-MEL-5 TRPM1 promoter luciferase, 24 h | actives 0.83% (n = 330,000);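 active = mean inhibition across replicates of 60% or more, whatever share of single replicates reaches that level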
EBV LMP1 NFkB: EBV LMP1-driven NF-kappaB luciferase reporter inhibitors, primary screen, cell-based, luminescence, single point | LMP1-induced NF-kappaB luciferase reporter cells | inhibition, % at 12.5 µM | actives 0.69% (n = 350,000) | AID 504558, 2011; in the data active = inhibition above about 41%;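 also: 0% = neutral control wells and 100% = reference inhibitor control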
TWEAK-Fn14 inh: inhibitors of TWEAK-Fn14 signaling, primary screen, luciferase reporter cells, uHTS; actives 2% (n = 360,000); inhibition, % at 10 µM; TWEAK-stimulated Fn14 reporter cells, luciferase luminescence, 8 h; in the data active = inhibition above about 50%
TROY signal inh: inhibitors of TROY-driven NF-kB signaling, primary screen, Q293 LMP1-TROYcd cells, NF-kB luciferase, uHTS. Q293 LMP1-TROYcd NF-kB luciferase reporter, 4 h. inhibition, % at 10 µM. actives 0.98% (n = 360,000). AID 1347056, 2019;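 active = compounds whose plate-normalised and pattern-corrected inhibition of the luciferase reporter signal at the single screening dose is 50% or more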
Peg3 prom inh-1: Peg3 promoter-driven luciferase inhibitors, primary screen, cell-based, HeLa, luciferase luminescence. inhibition, % at 20 µM. HeLa PEG-Prom luciferase reporter, overnight. actives 1.7% (n = 360,000). AID 588405, 2011;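 active = inhibition of at least 50% at 20 µM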
Peg3 prom inh-2: Peg3 promoter reporter inhibitors, retest, confirmation, cell-based, HeLa, luciferase reporter, single concentration; HeLa PEG-Prom luciferase reporter, luminescence, overnight; shares compounds with Peg3 prom inh-1; inhibition, % at 20 µM; actives 84% (n = 1,300);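 active = at 20 µM dose, 40% or more inhibition averaged across four replicates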
* = called active by the depositor; ? = inconclusive; nt = no result shown.

SMILES	Shn3 inh set2	TRPM1 prom inh	EBV LMP1 NFkB	TWEAK-Fn14 inh	TROY signal inh	Peg3 prom inh-1	Peg3 prom inh-2
CC(=O)N(C1=C(Cl)C(=O)c2ccccc2C1=O)C1CCCCC1	7	86*	24	15	21	105*	nt
COc1ccc(NC(=S)NC(=O)c2cncc(Br)c2)c(OC)c1	-2	6	6	-24	-6	-8	nt
CN1CCN(C(=O)C2Cc3c(-c4cccc(F)c4)ccnc3O2)CC1 (centres undefined)	-14	nt	nt	-4	-10	-8	nt
Cc1ccn2c(Nc3ccccc3C)c(-c3ccncc3)nc2c1	-26	-7	-8	-36	38	4	nt
O=C(/C=C/c1ccccc1)C1C(=O)c2ccccc2C1=O	-32	0	34	28	-30	-121	nt
CCCCNc1nc(=S)n(-c2ccccc2)c(C)c1C(C)=O	-9	64*	7	11	4	114*	94*
COc1ccc(C23CC4CC(CC(C4)C2)C3)cc1C(=O)NCCN(C)C	-36	53	0	1	-26	51*	75*
CC(C)c1ccc(O)c(C(=O)c2cnn(-c3ccccc3)c2)c1	10	-14	-12	-6	14	0	nt
COc1ccc(C2c3ccc4ccccc4c3Oc3ncn(CCO)c(=N)c32)cc1OC (centres undefined)	5	-11	-3	-21	15	60*	82*
COc1ccccc1N1CCN(C(=O)c2sc3ncnc(N4CCN(c5ccccn5)CC4)c3c2C)CC1	35	16	24	28	23	84*	74*
CN1C(C)(C)CC(=NO)CC1(C)C	-9	1	-3	24	-2	-8	nt
Cc1nn(-c2nc3ccccc3[nH]2)c(=O)c2ccccc12	93*	96*	81*	105*	92*	104*	99*
COc1cc2ccccc2cc1C(=O)N(CCN(C)C)c1nc2c(OC)ccc(OC)c2s1	-13	12	-11	-34	-31	66*	67*
Fc1ccc(Nc2nc(-c3ccncc3)nc3ccccc23)cc1F	14	-17	-3	-27	6	54*	33
Cc1noc(C(=O)NCc2ccccc2)c1Cl	-5	-15	-2	-6	-10	10	nt
COC(=O)c1ccccc1NC(=S)NC(=O)c1ccc2ccccc2c1	6	-9	-9	6	-2	-11	nt
CN(Cc1ccccc1F)C(=O)c1ccccc1Sc1ccccc1C#N	11	0	-3	-15	-54	-35	nt
O=C(CN1CCN(Cc2ccccc2Cl)CC1)N=Nc1c(O)[nH]c2ccccc12	9	3	-3	1	-1	54*	48*
Cc1cccc(N(C)S(=O)(=O)c2ccc(-c3cnc(C4CC4)o3)cc2)c1	13	56	12	17	43	12	nt
COc1ccc(NC(=O)c2cc(S(=O)(=O)N3CCCC3)ccc2C)cn1	-3	10	1	7	-2	5	nt
CN1CCN(S(=O)(=O)c2cccc(C(=O)Oc3ccccc3Cl)c2)CC1	-12	7	4	13	8	3	nt
Cc1ccc(CNC(=O)CCc2nnc3ccc(N4CCC5(CC4)OCCO5)nn23)cc1	9	3	-7	-18	-12	10	nt
COc1ccc(-c2c(C)c3ccc(O)cc3oc2=O)cc1	-13	-51	-7	-23	-53	-260	nt
CC(C)CN(C(=O)COC(=O)/C=C/c1ccc(Cl)c(Cl)c1)c1c(N)n(Cc2ccccc2)c(=O)[nH]c1=O	-11	100*	10	19	-14	89*	44*
COc1ccc(-c2noc(CCC(=O)N3CCN(c4cccc(F)c4)CC3)n2)cc1	-25	3	-16	18	32	2	nt
SMILES	Shn3 inh set2	TRPM1 prom inh	EBV LMP1 NFkB	TWEAK-Fn14 inh	TROY signal inh	Peg3 prom inh-1	Peg3 prom inh-2
CN=c1sc2c(n1C)C(=O)c1ccccc1C2=O	3	93*	4	89*	48	88*	91*
CC(C)(C)c1ccc(OCCCNCc2ccccc2)cc1	-9	43	8	-1	-1	112*	61*
COc1ccc(C2c3c(ncn(CCCN4CCOCC4)c3=N)Oc3ccc4ccccc4c32)cc1OC (centres undefined)	1	80*	-20	-19	11	69*	86*
Cc1nnc(SCC(=O)NC2CCCCCC2)n1N	-21	-4	7	-7	-12	-2	nt
COc1ccc(C(C(=O)NC2CCCCC2)N(Cc2cccs2)C(=O)Cc2c[nH]c3ccccc23)cc1 (centres undefined)	21	19	2	65*	30	47	nt
COc1ccc2sc(N(CCCN(C)C)C(=O)c3ccc(S(=O)(=O)N4CCCc5ccccc54)cc3)nc2c1	11	77*	-17	-43	-17	84*	96*
CN1CCC(N(C)C(=O)/C=C/c2cn(-c3ccccc3)nc2-c2cccs2)CC1	-15	?	-43	-12	-14	77*	93*
O=C1CCCCCN1C(=O)c1ccccc1	-4	-2	18	11	6	5	nt
COc1ccc(NS(=O)(=O)c2cccc(C(=O)NNC(=O)c3ccc(=O)[nH]c3)c2)cc1	-3	1	0	10	-8	6	nt
Cc1cc(C(=O)CSc2nnc3ccccn23)c(C)n1-c1ccccc1	79	78*	81*	101*	79*	101*	81*
Cc1ccccc1NC(=O)C(=Cc1ccc(C(=O)O)cc1)C(=O)Nc1ccccc1C	43	48	9	78*	16	59*	50*
COc1cccc(/C=N/Nc2ncccc2[N+](=O)[O-])c1OC	nt	40	59*	100*	75*	72*	62*
O=C(Nc1ccc(OC(F)F)c(Cl)c1)Nc1ccc2c(c1)OCO2	-1	-44	-6	-18	32	-108	nt
COCCOC(=O)C1=C(C)NC(SCC(=O)NC(C)(C)C)=C(C#N)C1c1ccco1 (centres undefined)	-9	1	-3	10	5	25	nt
